Measurements from PubChem BioAssay (NCATS).
Records with an inconclusive call do not appear. Active and inactive are the calls of the source. The call rests on the fitted dose curve; in most records, active means well fitted curve in the direction sought with a large enough effect; inconclusive means small, poorly fitted or top-dose-only effect, or another doubt; inactive means no such curve, though single readings can be large; an effect the other way counts as inactive or inconclusive.

Key:
[1] = Cellular Toxicity (caspase-3) Renal Proximal Tubule (AID 667);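 further: cells exposed to compound for 16 hours at 37 °C before detection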
How it was run: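 Caspase 3/7 activation measured by luminescent aminoluciferin release in primary rat proximal tubule cells after 16 hr compound exposure at 37 °C. AC50 from Hill-fitted concentration-response, scaled between DMSO and 10 uM staurosporine.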

[2] = molecular target: Cytochrome P450 3A4 (Homo sapiens) (UniProt P08684); assay: qHTS Assay for Inhibitors and Substrates of Cytochrome P450 3A4 (AID 884); further: series mostly up to about 57 µM; nearly all actives have a fitted effect of over 50% in size
Chain of Cytochrome P450 3A4 (Homo sapiens) (P08684 whole entry, looked up): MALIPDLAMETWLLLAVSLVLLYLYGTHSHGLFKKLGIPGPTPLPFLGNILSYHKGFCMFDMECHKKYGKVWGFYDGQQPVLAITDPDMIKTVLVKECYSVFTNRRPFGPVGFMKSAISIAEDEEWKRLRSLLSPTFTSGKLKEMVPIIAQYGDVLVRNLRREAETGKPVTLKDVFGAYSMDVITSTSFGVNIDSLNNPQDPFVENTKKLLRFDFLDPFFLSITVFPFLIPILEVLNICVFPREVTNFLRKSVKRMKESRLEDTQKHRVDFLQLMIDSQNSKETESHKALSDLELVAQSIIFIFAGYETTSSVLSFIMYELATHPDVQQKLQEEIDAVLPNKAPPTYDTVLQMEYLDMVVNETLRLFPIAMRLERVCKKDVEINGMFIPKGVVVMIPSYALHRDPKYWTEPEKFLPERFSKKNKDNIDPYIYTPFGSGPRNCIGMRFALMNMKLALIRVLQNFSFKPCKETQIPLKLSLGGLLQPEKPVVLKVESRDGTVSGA
How it was run: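 Luminescent readout of luciferin produced by CYP3A4 (20 nM) dealkylation of Luciferin-PPXE, 25 uM (its KM). NADPH-driven reaction ran 60 min at RT after 10 min compound preincubation; data scaled to 57 uM ketoconazole as 100% inhibition.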

[3] = Cell Viability - LYMP2-001 (AID 921); further: series mostly up to about 92 µM; nearly all actives have a fitted effect of over 70% in size
How it was run: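 Cellular ATP loss read by luciferase luminescence after 24 h compound exposure at 37 C in complete medium. LYMP2-001 lymphoblastoid cells, 2500/well; qHTS concentration-response data fitted with Hill equation for AC50.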

[4] = MultiTox-Fluor Cytotoxicity Assay - LYMP1-001 - Dead Cells (AID 946)
How it was run: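 Cytotoxicity as increased dead-cell protease fluorescence (bis-AAF-R110, 485/520 nm), read 60 min after MultiTox-Fluor reagent. Human lymphoblastoid line exposed 16 h; Hill-fitted AC50, with DMSO as 0% and 15 uM tetraoctylammonium bromide as 100%.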

[5] = MultiTox-Fluor Cytotoxicity Assay - LYMP1-001 - Live Cells (AID 947)
[6] = MultiTox-Fluor Cytotoxicity Assay - LYMP1-002 - Live Cells (AID 955);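 further: cells exposed to compound for 16 hours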
How it was run: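 In this qHTS viability format, lymphoblastoid cells (LYMP1-002, human) received compound for 16 hr at 37 C. Fluorogenic GF-AFC cleavage by viable cells was detected at 405/510 nm after 1 h at room temperature.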

[7] = MultiTox-Fluor Cytotoxicity Assay - LYMP1-002 - Dead Cells (AID 960); further: nearly all actives have a fitted effect of over 60% in size
How it was run: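 Concentration-dependent increases in membrane-leaked protease activity are quantified in LYMP1-002 cells after 16 hr treatment; values are normalized against DMSO and tetraoctylammonium bromide (15 uM) controls and AC50 derived by Hill modeling.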

[8] = MultiTox-Fluor Cytotoxicity Assay - LYMP1-003 - Dead Cells (AID 961); further: nearly all actives have a fitted effect of over 70% in size
How it was run: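 Dead-cell protease release, detected as bis-AAF-R110 fluorescence at 485/520 nm, was measured in LYMP1-003 cells after 16 h compound treatment at 37 C. AC50 values came from Hill-modeled qHTS curves normalized to DMSO (0%) and 15 uM tetraoctylammonium bromide (100%).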

[9] = MultiTox-Fluor Cytotoxicity Assay - LYMP1-003 - Live Cells (AID 962);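 further: cells exposed to compound for 16 hours at 37 °C; cytotoxic hits lower the live-cell protease signal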
How it was run: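 Human lymphoblastoid line LYMP1-003 in complete culture medium, treated 16 hr with titrated compounds. Viable cells quantified via cell-permeant GF-AFC substrate fluorescence; AC50 derived by Hill fitting.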

[10] = Cell Viability - LYMP1-003 - Assay at 24 hr (AID 963)
How it was run: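 The lymphoblastoid line was treated with titrated compounds for 24 hours, and viable cell number estimated from luciferase-based ATP luminescence.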

[11] = Cell Viability - LYMP1-003 - Assay at 40 hr (AID 964); further: series mostly up to about 92 µM; nearly all actives have a fitted effect of over 60% in size
How it was run: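 Acute toxicity is scored as a concentration-dependent loss of intracellular ATP in LYMP1-003 cells (2500/well, complete medium) after 40 hr at 37 C, measured by CellTiter-Glo luminescence; AC50 values derive from standard Hill modelling.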

[12] = Cell Viability - LYMP2-003 (AID 965);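 further: cells exposed to compounds for 24 h before reading; nearly all actives have a fitted effect of over 50% in size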
How it was run: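 CellTiter-Glo luminescence quantified ATP loss after 24 h compound treatment of LYMP2-003 lymphoblastoid cells at 37 C. Titration series were fitted with the standard Hill equation to give AC50.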

[13] = Cell Viability - LYMP2-004 (AID 966); further: nearly all actives have a fitted effect of over 65% in size
How it was run: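 Viable-cell number estimated from ATP luminescence (CellTiter-Glo) in 2500 human lymphoblastoid cells/well after 24 hr at 37 C with compound. AC50 fitted to the standard Hill equation.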

[14] = Cell Viability - LYMP2-005 (AID 967); further: series mostly up to about 92 µM
How it was run: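 LYMP2-005 human lymphoblastoid cells (2500/well) were treated with compounds for 24 h at 37 C. Intracellular ATP was then measured by CellTiter-Glo luminescence after 30 min at room temperature. AC50 values came from Hill-equation fits of qHTS concentration-response data.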

[15] = Cell Viability - LYMP2-009 (AID 968); further: series mostly up to about 92 µM; nearly all actives have a fitted effect of over 55% in size
[16] = Cell Viability - LYMP2-011 (AID 969); further: nearly all actives have a fitted effect of over 60% in size
How it was run: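 Cells seeded at 2500 per well rest 5 hr before compound addition, then incubate 24 hr at 37 C. CellTiter-Glo reagent is added for 30 min at room temperature before luminescence detection.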

[17] = Cell Viability - LYMP2-013 (AID 970); further: series mostly up to about 92 µM; nearly all actives have a fitted effect of over 55% in size
How it was run: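 In complete culture medium, human lymphoblastoid cells were dosed for 24 hr at 37 C, with tetraoctylammonium bromide (6.4pM to 92 uM) as positive control. Viability reflects luciferase-based ATP signal; AC50 derived from concentration-response curves.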

[18] = Cell Viability - LYMP2-015 (AID 971); further: nearly all actives have a fitted effect of over 55% in size
How it was run: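 AC50 values reflect Hill-model fits of ATP-based luminescence (CellTiter-Glo) from a human lymphoblastoid line, 2500 cells/well, treated 24 hr at 37 C.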

[19] = Cell Viability - LYMP2-017 (AID 972); further: series mostly up to about 92 µM; nearly all actives have a fitted effect of over 55% in size
How it was run: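 In this qHTS format, lymphoblastoid cells in complete medium receive test compound for a day at 37 C before ATP content is quantified by luciferase luminescence. Reported AC50 figures come from standard Hill-equation curve fitting.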

[20] = Cell Viability - LYMP2-019 (AID 973); further: nearly all actives have a fitted effect of over 55% in size
How it was run: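 AC50 values come from Hill-equation modelling of qHTS concentration-response curves, where viability is measured as luciferase-based ATP luminescence in the lymphoblastoid line after 24 hr compound exposure in complete culture medium.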

[21] = Cell Viability - LYMP2-021 (AID 974)
How it was run: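 In qHTS format, compounds are tested against 2500 lymphoblastoid cells per well for 24 h; viable cell number is inferred from ATP-driven luciferase light, and Hill-equation fitting yields AC50 values.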

[22] = Cell Viability - LYMP2-023 (AID 975)
How it was run: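 In this qHTS, ATP-based luciferase luminescence (CellTiter-Glo) is quantified in human lymphoblastoid cells after 24 hr compound treatment at 37 C; tetraoctylammonium bromide serves as positive control. Concentration-response curves are Hill-fitted to give AC50.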

[23] = Cell Viability - LYMP2-025 (AID 976); further: series mostly up to about 92 µM
How it was run: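 Luminescent ATP readout after 24 hr treatment of a human lymphoblastoid line (LYMP2-025, 2500 cells/well, 37 C). Reagent developed 30 min at room temperature; AC50 fitted with the Hill equation.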

[24] = Cell Viability - LYMP2-002 (AID 977); further: series mostly up to about 92 µM
How it was run: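 Human lymphoblastoid cells (2500/well) in complete medium were preincubated 5 hr at 37 C, then exposed to compounds for 24 hr at 37 C. Intracellular ATP was read by CellTiter-Glo luminescence; AC50 came from Hill-equation concentration-response fits.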

Measured: Potency

COC(=O)c1ccccc1C(=O)OC
inactive: [1] | [2] | [3] | [4] | [5] | [6] | [7] | [8] | [9] | [10] | [11] | [12] | [13] | [14] | [15] | [16] | [17] | [18] | [19] | [20] | [21] | [22] | [23] | [24]
